Inconclusive results are not listed. A call without a number means that no potency is given here. The source made the active and inactive calls. Calls follow the shape of the dose curve; as a rule, active = well fitted inhibition curve with a large enough effect; inconclusive = small, poorly fitted or top-dose-only effect; inactive = flat fitted curve, though single readings scatter.

This experiment addresses Aldehyde dehydrogenase, mitochondrial (Homo sapiens) (UniProt P05091). Kind of experiment: qHTS for Inhibitors of the Aldehyde Dehydrogenase Family (ALDH2) Primary screen (AID 2061308). Also: nearly all actives have a fitted effect of over 55% in size. The note with it: ALDH2 enzyme inhibition qHTS, 1536-well; series mostly up to 56 µM.
Consider `CN[C@@H]1C[C@H]2O[C@@](C)([C@@H]1OC)n1c3ccccc3c3c4c(c5c6ccccc6n2c5c31)C(=O)NC4`, for which the Potency result is “inactive”.
In the case of `O=C(N[C@@H](COc1ccc2[nH]c(=O)[nH]c2c1)c1ccccc1)c1cccn(Cc2ccc(F)c(F)c2)c1=O`, the Potency entry was “inactive”.
Next, `C[C@@H]1O[C@@H](O[C@H]2CC[C@@]3(C)C(CC[C@@H]4C3CC[C@]3(C)[C@@H](C5=CC(=O)OC5)CC[C@]43O)C2)[C@H](O)[C@H](O)[C@H]1O` (stereo not given in full): “inactive”; `COc1ccc(CCNCc2ccc(OC)c3ccccc23)cc1`: “inactive”; `O=C(NCC1CCOCC1)c1cnc(Nc2ccc(Cl)cc2Cl)nc1C(F)(F)F`: “inactive”.
In the case of `C[C@]12CC[C@H](O)CC1=CC[C@@H]1[C@@H]2CC[C@]2(C)C(=O)CC[C@@H]12` it was “inactive”; in that of `CCC1CN2CCC3(C(=O)Nc4cccc(O)c43)C2CC1/C(=C/OC)C(=O)OC` (stereo not given), “inactive”.
In the case of `S=P(c1ccccc1)(c1ccccc1)c1c[n+](Cc2ccccc2)c2ccccn12`, the Potency result was “inactive”.
With `C[C@@H](CN1CCC(n2c(=O)[nH]c3cc(Br)ccc32)CC1)NC(=O)[C@@H]1C[C@H]1c1ccccc1`, the Potency result was “inactive”.
Next, `C[C@H]1CCC/C=C/C2C[C@H](O)C[C@H]2[C@H](O)/C=C/C(=O)O1` (stereo not given in full): “inactive”.

The values above are taken from PubChem BioAssay (NCATS).
